The values below come from PubChem BioAssay.

Where “and” joins values, the source holds several entries; their conditions need not be identical. Identical values can stand only once. Records with an inconclusive call do not appear. Calls of active or inactive are those of the source. Unless noted, the limit is not given here; nearly all actives have AC50 up to about 30 µM.

A short description of assay [1]: growth inhibition, single agents and combos, ICB984, cell-based, cisplatin or BGB combos, synergistic combos for chromothripsis tumors (AID 1671451).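 Also: cells exposed for 96 hours before readout; 0% = vehicle DMSO and 100% = killing by high DMSO.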 The note with it: ICB984 medulloblastoma cells, drug combinations, stronger effect = higher value.
The nature of assay [2]: growth inhibition, single agents and combos, HTB85, cell-based, BGB or cisplatin IC20 combos, synergistic combos for chromothripsis tumors (AID 1671453; in the data active = inhibition above about 80%;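 also: cells exposed for 96 hours before readout; 0% = vehicle DMSO and 100% = high DMSO killing control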). The note with it: HTB85 osteosarcoma cells, drug combinations, stronger effect = higher value.
Assay [3] in a line: growth inhibition, MDA-MB-436, cell-based, BGB or cisplatin combos, synergistic combos for chromothripsis tumors (AID 1671458; call rule not given here;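 also: cells exposed for 96 hours; 0% = vehicle DMSO and 100% = killing by high DMSO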). The settings on record: MDA-MB-436 breast carcinoma growth inhibition, drug combinations, stronger effect = higher value.
Assay [4] can be described thus: BT084 cell growth, single and combined drugs, ICGC_MB145, cisplatin and BGB IC40 combos (AID 1671461; in the data active = inhibition above about 80%;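 also: cells exposed to drugs for 96 hours; 0% = vehicle DMSO and 100% = high DMSO full killing control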). The settings on record: BT084 medulloblastoma cells, drug combinations, stronger effect = higher value.
A short description of assay [5]: RCMB18 cell growth, single agent and combined, cisplatin and BGB IC40 combos (AID 1671462; in the data active = inhibition above about 80%;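 also: cells exposed to compound for four days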). The note with it: RCMB18 medulloblastoma cells, stronger effect = higher value.
Assay [6] in a line: CRL1545 cell growth, single agent and combined, cisplatin and BGB IC20 combos (AID 1671464; in the data active = inhibition above about 80%;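 also: cells exposed to compound for 96 hours before readout; 0% = vehicle DMSO and 100% = high DMSO killing control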). The note with it: CRL1545 osteosarcoma cells, stronger effect = higher value.
A short description of assay [7]: viability loss in pontine glioma line – cell-based, JHH-DIPG-1, MIPE4.0, CellTiter-Glo, qHTS, dose response (AID 1347062; cut-off not given, nearly all actives have AC50 up to about 27 µM;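 as to AC50: cells exposed to compound for two days before readout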). The note with it: JHH-DIPG-1 viability, CellTiter-Glo ATP luminescence. (ATP-based viability assays read luminescence as a measure of living cells.)
Assay [8] is described as follows: viability loss in pontine glioma line – cell-based, SU-DIPG-IV, MIPE4.0, CellTiter-Glo, qHTS, dose response (AID 1347063).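 Also: compound exposure lasted 48 hours before the viability readout.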 The settings on record: CellTiter-Glo ATP luminescence.
Assay [9] in a line: viability loss in pontine glioma line – cell-based, SU-DIPG-XXV, MIPE5.0, CellTiter-Glo, qHTS, dose response (AID 1347065; cut-off not given, nearly all actives have AC50 up to about 26 µM;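 also: cells exposed to compound for 48 hours before ATP readout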). The settings on record: CellTiter-Glo ATP luminescence.
The nature of assay [10]: growth inhibition of DIPG cells – cell-based, MIPE4.0 library, CellTiter-Glo luminescence, qHTS (AID 1347066).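 Also: cells exposed to compound for 48 hours before readout.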 The settings on record: SU-DIPG-VI viability, CellTiter-Glo ATP luminescence.
Assay [11] in a line: JHH-DIPG-1 glioma cell viability, MIPE5.0 library, CellTiter-Glo luminescence, qHTS (AID 1347067; cut-off not given, nearly all actives have AC50 up to about 26 µM;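 also: cells exposed to compound for 48 hours before readout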). The note with it: JHH-DIPG-1 glioma viability, CellTiter-Glo ATP luminescence.
The nature of assay [12]: growth inhibition of DIPG cells – cell-based, MIPE5.0 library, qHTS (AID 1347068; cut-off not given, nearly all actives have IC50 up to about 30 µM;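 as to IC50: cells exposed to compound for 48 hours before viability readout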). The note with it: SU-DIPG-XXV viability. (In general: In qHTS, concentration-response curves come from the screen itself.)
The nature of assay [13]: viability loss with induced miR-34 in A549 – imaging, A549 dox-inducible miR-34, nuclei and caspase counts, primary screen (AID 1347080;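 active = compounds whose cell count with miR-34 switched on is under 0.7 times the count with it off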). The note with it: A549 miR-34 inducible, Hoechst nuclei count, 48 h.
Assay [14] is described as follows: viability loss in pontine glioma line – cell-based, SU-DIPG-XIII, MIPE5.0, CellTiter-Glo, qHTS, dose response (AID 1347064; cut-off not given, nearly all actives have AC50 up to about 23 µM;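 as to AC50: cells exposed to compound for 48 hours before the viability read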). The note with it: CellTiter-Glo ATP luminescence.
Assay [15] in a line: viability loss in pontine glioma line – cell-based, SU-DIPG-XIII, MIPE4.0, CellTiter-Glo, qHTS, dose response (AID 1347061; cut-off not given, nearly all actives have AC50 up to about 37 µM;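 also: cells exposed to compound for 48 hours before readout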). The settings on record: CellTiter-Glo ATP luminescence.
The nature of assay [16]: MELAS cybrid and Rieske KO viability enhancers – cell-based, MELAS cybrids, Rieske KO mouse fibroblasts, CellTiter-Glo, primary screen (AID 1508586;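 active = mean z-score across replicates of 1.96 or higher in either the MELAS or the Rieske mutant cell line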;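 also: z relative to plate mean and SD of compound and empty wells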). The note with it: low glucose.
[17] abbreviates: stronger effect = lower value, cell number ratio, induced over uninduced.
Setting [18] is: measured here: relative caspase fold change +Dox/-Dox.
Setting [19] is: measured here: total cells with miR-34 induction, stronger effect = lower value.
Setting [20] is: measured here: total cells without miR-34 induction.
The mark [21] stands for this setting: MELAS cybrid survival, CellTiter-Glo 48 h, stronger effect = higher value.
Where [22] appears, read: Rieske KO mouse fibroblast survival, CellTiter-Glo 72 h.

Turning to `CN(C)Cc1ccc(-c2nc3cccc4c3n2CCNC4=O)cc1`, the inhibition – broadly, the relative decrease from the control value, in per cent – in assay [1] (cisplatin combo, at 0.05 µM) was -40.7% and -47.2%; in [1] (cisplatin combo, at 0.5 µM), -18.6%; in assay [1] (cisplatin combo, at 5 µM), -4.49% and -37.9%; in assay [1] (measured here: 5 uM single agent, at 5 µM) it was -23% and -7.92%; in assay [2] (at 0.5 µM), 17.4% (inactive) and -2.96% (inactive); in assay [2] (measured here: with BGB IC20, at 0.5 µM), 58.8% and -16.5%. Besides, the inhibition was 10.8% and 1.62% in assay [2] (measured here: with BGB IC20, at 5 µM); -2.97% and 1.8% in assay [2] (measured here: with cisplatin IC20, at 0.5 µM); 2.38% and -10.9% in [2] (measured here: with cisplatin IC20, at 5 µM); 7.8% and -6.63% in assay [2] (single agent, at 5 µM); -0.12% (inactive) and 3.53% (inactive) in assay [3] (at 0.5 µM); -12.4% and -11.3% in assay [3] (measured here: BGB combination, at 0.5 µM). The inhibition in [3] (measured here: BGB combination, at 5 µM) was -14% and -5.01%; in assay [3] (measured here: cisplatin combination, at 0.5 µM), 2.29% and 7.08%; in assay [3] (measured here: cisplatin combination, at 5 µM) it was -4.32% and 2.44%; in [4] (at 0.5 µM), -6.05% (inactive) and -22.2% (inactive); in [4] (cisplatin combination, at 0.5 µM) it was -18.4% and -65.7%; in assay [4] (cisplatin combination, at 5 µM), -58.6% and -32.7%. Further, the inhibition in assay [4] (measured here: BGB IC40 combination 0.05 uM, at 0.05 µM) was -19.6% and 43.4%; in [4] (single agent, at 5 µM), -6.92% and -7.26%; in assay [5] (at 0.5 µM), -9.62% (inactive) and -41.4% (inactive); in [5] (cisplatin combo, at 5 µM) it was -40.6% and -33.3%; in assay [5] (measured here: BGB IC40 combination, at 0.05 µM) it was -1.87% and -3.35%; in [5] (measured here: combination with cisplatin, at 0.5 µM), -15.6% and -104%. For the same molecule, the inhibition in assay [5] (single agent, at 5 µM) is -19.5% and -24.5%; in assay [6] (at 0.5 µM), 4.03% (inactive) and 11.8% (inactive); in assay [6] (measured here: with BGB IC20 combination, at 0.5 µM), -8.48% and 3.96%; in assay [6] (measured here: with cisplatin IC20 combination, at 0.5 µM), 8.84% and 14.3%; in [6] (single agent, at 0.05 µM), 17.2% and 13.3%; in assay [6] (single agent, at 5 µM) it was -17.9% and -17.8%.
Consider `Nc1nc(OCc2ccccc2)c2[nH]cnc2n1`, for which the outcome in [7], in assay [8], in [9], in assay [10], in assay [11] and in assay [12] was inactive. In addition, the fold change in assay [13] (setting [17]) was 0.895 (inactive); in [13] (setting [18]) it was 1.25. Besides, the figures for the cell count in assay [13] (setting [19]) and in [13] (setting [20]) were 8910 and 9960, respectively.
With `C[C@@H]1C/C=C/C=C/C=C/C=C/[C@@H](O[C@@H]2O[C@H](C)[C@@H](O)[C@H](N)[C@@H]2O)C[C@@H]2O[C@](O)(C[C@@H](O)C[C@@H]3O[C@H]3/C=C/C(=O)O1)C[C@H](O)[C@H]2C(=O)O`, in assay [7], the molecule was classed as inactive.
Regarding `c1cc(N[C@@H]2CCNC2)nc(-c2cnc3ccc(-c4cn[nH]c4)cn23)c1`, the AC50 (as a rule, the concentration giving half of the maximal activity seen) is 11.8 µM (active) in [7]; 14.8 µM (active) in assay [8]; 14.8 µM (active) in [14]; 16.6 µM (active) in assay [9]; 18.7 µM (active) in assay [10]; 16.6 µM (active) in assay [11]. The IC50 – broadly, the concentration needed to halve the response being measured – in [12] was 11.8 µM (active).
Turning to `CNC(=O)[C@H](Cc1ccccc1)NC(=O)[C@H](CC(C)C)[C@H](CSc1cccs1)C(=O)NO`, the molecule was called inactive in assay [15], in assay [10], in assay [11] and in [12].
On to `NC1(Cc2ccc(Cl)cc2)CCN(c2ncnc3[nH]ccc23)CC1`, for which the AC50 in assay [7] was 20.9 µM (active); in assay [8] it was 11.8 µM (active); in [14] it was 14.8 µM (active); in assay [9], 14.8 µM (active). Moreover, the fold change in assay [13] (setting [17]) was 0.99 (inactive); in [13] (setting [18]), 0.525. Also, the figures for the cell count in [13] (setting [19]) and in assay [13] (setting [20]) were 7470 and 7540, respectively. The z-score is -0.165 (inactive) in assay [16] (setting [21]) and -1.1 in [16] (setting [22]).
Consider `Cc1cn2cc(C(=O)N(C)CCO)cc(N[C@@H]3CCOc4cccc(C)c43)c2n1`, for which the molecule was classed as inactive in assay [7], in [8], in assay [14], in [10], in [11] and in assay [12].
With `CCCNC(=O)Nc1ccc(Oc2ncnc3cc(OC)c(OC)cc23)cc1Cl`, the molecule was classed as inactive in assay [7], in assay [8], in assay [10] and in assay [12]. Further, the AC50 in [14] was 20.9 µM (active); in [11] it was 26.3 µM (active). In addition, the fold change is 0.924 (inactive) in assay [13] (setting [17]) and 0.73 in [13] (setting [18]). Further, the values for the cell count in [13] (setting [19]) and in assay [13] (setting [20]) were 7400 and 8010, respectively. Moreover, the z-score is 0.782 (inactive) in assay [16] (setting [21]) and 0.0458 in assay [16] (setting [22]).
Regarding `Cc1ccccc1C(C(=O)NC1CCCC1)N(C(=O)Cn1cnc2ccccc21)c1cccc(F)c1` (configuration not stated), the call in assay [7] and in assay [8] was inactive.
